{
  "source": "PubChem BioAssay (NCATS)",
  "note": "Records with an inconclusive call do not appear. A call without a number means that no potency is given here. The source made the active and inactive calls. The call rests on the fitted dose curve; in most records, active means well fitted activation curve with a large enough effect in the main read-out, with a control signal flat (not every such curve was filed as active); inconclusive means small, poorly fitted or top-dose-only effect, or effect the other way, or a change in a side signal; inactive means flat fitted curve, though single readings scatter. Potency means the concentration at half of the fitted maximal effect.",
  "data": [
    {"biological_target": "3',5'-cyclic-AMP phosphodiesterase 4B (Homo sapiens) (UniProt Q07343)", "sequence (Q07343 whole entry, looked up)": "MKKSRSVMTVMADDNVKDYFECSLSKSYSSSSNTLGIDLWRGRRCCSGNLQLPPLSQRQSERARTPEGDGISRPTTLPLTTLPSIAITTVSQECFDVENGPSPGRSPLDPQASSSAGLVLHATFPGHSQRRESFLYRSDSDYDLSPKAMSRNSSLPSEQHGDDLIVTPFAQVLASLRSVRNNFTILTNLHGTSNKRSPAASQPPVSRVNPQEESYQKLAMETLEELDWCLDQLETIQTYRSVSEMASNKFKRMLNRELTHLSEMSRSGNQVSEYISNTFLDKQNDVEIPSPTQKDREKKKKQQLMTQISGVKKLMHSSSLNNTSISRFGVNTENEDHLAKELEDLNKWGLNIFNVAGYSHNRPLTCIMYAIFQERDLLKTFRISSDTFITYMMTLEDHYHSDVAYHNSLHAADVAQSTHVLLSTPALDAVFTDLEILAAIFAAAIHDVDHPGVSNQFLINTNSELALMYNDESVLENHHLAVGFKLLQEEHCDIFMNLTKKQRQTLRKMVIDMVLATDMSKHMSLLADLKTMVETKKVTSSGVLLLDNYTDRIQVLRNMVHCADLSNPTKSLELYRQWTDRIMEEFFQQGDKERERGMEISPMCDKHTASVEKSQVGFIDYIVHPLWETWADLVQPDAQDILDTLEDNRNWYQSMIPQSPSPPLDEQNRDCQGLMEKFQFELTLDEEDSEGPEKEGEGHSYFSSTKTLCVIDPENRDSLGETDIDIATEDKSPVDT", "assay": "qHTS Assay for Inhibitors of PDE-IV (AID 607)", "conditions": "HEK293 ACTOne CNG channel cells, membrane potential fluorescence; series mostly up to 22.9 µM", "text": "NIH Chemical Genomics Center [NCGC]\nNIH Molecular Libraries Screening Centers Network [MLSCN]\nThe cyclic nucleotide phosphodiesterases (PDEs) are proteins that catalyze hydrolysis of 3', 5'-cyclic nucleotides, such as cyclic adenosine monophosphate (cAMP) and cyclic guanosine monophosphate (cGMP), to their corresponding 5'-nucleotide monophosphates. These enzymes play an important role in controlling cellular concentrations of cyclic nucleotides and have a central role in a variety of intracellular signaling events. cAMP PDEs are emerging as a promising class of drug targets in asthma and cardiovascular disease therapeutic areas.\nThere are no commercially available cell-based screening assays for PDE inhibitors: currently biochemical assays are done using pure substrates (cAMP or cGMP) and purified recombinant PDE enzymes. As with other biochemical screens on intracellular targets, false positives and false negatives may result from issues involving cell membrane permeability, cellular metabolism, and the like.\nHere we report the development of a cell-based screening assay for cAMP phosphodiesterase (PDE) inhibitors. The assay is based on the BD ACTOne# technology (BD Biosciences) which utilizes a modified cyclic nucleotide-gated channel (CNG) to monitor intracellular cAMP changes in live cells. The CNG channel is localized on the plasma membrane, and opens when the intracellular cAMP level increases, resulting in ion flux and cell membrane depolarization. The influx of cations through the CNG channel can be quantified using membrane potential (MP) dyes. We modified the BD ACTOne technology to allow the detection of PDE inhibitors, and performed an inhibitor screen for PDE-IV, which is expressed endogenously in HEK293 cells. We optimized this assay in homogeneous 1536-well plate assay format for high throughput screening.\nNCGC Assay Protocol Summary:\nThe medium contained 10% FBS (Invitrogen), 2 mM L-glutamine, and 250 ug/ml G418 (Cellgro) and 1 ug/ml puromycin (Clontech). ACTOneTM parental cells (BD Biosciences) were maintained in the same medium without puromycin.\nThe activity of the CNG channel was measured by BD ACTOneTM membrane potential dye kit (BD Biosciences). Forskolin, a positive control for cAMP activation and RO 20-1724, a PDE inhibitor, were both purchased from Sigma and solublized in DMSO.\nSequence,Parameter,Value,Description\n1,Reagent,3 uL,1000 cells/well 1536 TC treated Black plate\n3,Compound,0.5 uL,Kalypsys dispense RO 20-1724 100 uM final [A]\n4,Reagent,3 uL,BD membrane potential dye\n6,Compound,23 nL,Final concentration was 0.7nM to 22.9uM\n8,Detector,EX 535 / EM 590 [B],Envision\nFootnotes: [A] The stock 2 mM RO 20-1724 PDE inhibitor was made in 10 % DMSO. Parental cell line received 10 uM forskolin + 100 uM RO. [B] Envsion settings: Bottom Excitation 535/20 nm top emission 590/20, gain of 150 and 5 flashes per well.\nKeywords: PDE, PDE-IV, cytotoxicity, flourescence, MLSMR, MLSCN, NIH Roadmap, qHTS, NCGC", "values": [
      {"smiles": "CCCN(CCC)[C@H]1CCc2c(F)ccc(O)c2C1", "Potency": "inactive"},
      {"smiles": "CCCn1c(C)c(C(=O)c2ccc3ccccc3c2)c2ccccc21", "Potency": "inactive"},
      {"smiles": "O=c1c2ccccc2[se]n1-c1ccccc1", "Potency": "inactive"},
      {"smiles": "CC(C)NP(=O)(NC(C)C)OP(=O)(NC(C)C)NC(C)C", "Potency": "inactive"},
      {"smiles": "CCCN(CCC)C1Cc2cc(OC)c(OC)cc2C1", "Potency": "inactive"},
      {"smiles": "CN(N=O)c1cc(O)ccc1O", "Potency": "inactive"},
      {"smiles": "CN(N=O)c1ccc(O)c(O)c1", "Potency": "inactive"},
      {"smiles": "OCc1cnc[nH]1", "Potency": "inactive"},
      {"smiles": "CN1CCC(c2c[nH]c3ccc(O)cc23)CC1", "Potency": "inactive"},
      {"smiles": "Cc1[nH]c2ccc(O)cc2c1CCN", "Potency": "inactive"},
      {"smiles": "Clc1ccc(N2C[C@H]3CC[C@@H](C2)N3)nn1", "Potency": "inactive"},
      {"smiles": "CC(C)(C)c1cc(O)ccc1O", "Potency": "inactive"},
      {"smiles": "C[N+]1(C)CCN(c2ccccc2)CC1", "Potency": "inactive"},
      {"smiles": "NNC(N)=O", "Potency": "inactive"},
      {"smiles": "NCCCP(=O)(O)O", "Potency": "inactive"},
      {"smiles": "CCC1(C)CC(=O)NC(=O)C1", "Potency": "inactive"},
      {"smiles": "N#CCCN", "Potency": "inactive"},
      {"smiles": "c1cc2c(c(NC3=NCCN3)c1)CCCC2", "Potency": "inactive"},
      {"smiles": "NC(=O)COc1c(F)cc(SCCNS(=O)(=O)c2ccccc2)cc1F", "Potency": "inactive"},
      {"smiles": "CCCN(CCC)CCc1ccc(O)c(O)c1", "Potency": "inactive"},
      {"smiles": "NC(=O)c1cc(N2CC2)c([N+](=O)[O-])cc1[N+](=O)[O-]", "Potency": "inactive"},
      {"smiles": "CCCn1c(=O)c2[nH]c(C3CCCC3)nc2n(CCCOC(=O)c2ccc(S(=O)(=O)F)cc2)c1=O", "Potency": "1260 nM (active)"},
      {"smiles": "c1ccc2c(c1)[I+]c1ccccc1-2", "Potency": "inactive"},
      {"smiles": "O=S(=O)(O)c1cc(O)ccc1O", "Potency": "inactive"},
      {"smiles": "COc1ccc2[nH]cc(CCN)c2c1", "Potency": "inactive"},
      {"smiles": "O=[N+]([O-])c1cc(O)c(O)c([N+](=O)[O-])c1", "Potency": "inactive"},
      {"smiles": "O=C1C=CC(=O)C=C1", "Potency": "inactive"},
      {"smiles": "CP(=O)(O)C1=CCNCC1", "Potency": "inactive"},
      {"smiles": "Nc1ccc(CCN2CCN(c3cccc(C(F)(F)F)c3)CC2)cc1", "Potency": "inactive"},
      {"smiles": "CCCN1CCc2cc(O)cc3c2[C@H]1Cc1ccc(O)c(O)c1-3", "Potency": "inactive"},
      {"smiles": "N#CC(C#N)=Cc1cc(O)c(O)c(O)c1", "Potency": "inactive"},
      {"smiles": "Cc1sc2ccccc2c1CC1=NCCN1", "Potency": "inactive"},
      {"smiles": "CCS(=O)(=O)Nc1cccc(C(=C2CCCCC2)c2cnc[nH]2)c1", "Potency": "inactive"},
      {"smiles": "C[N+]1(C)[C@@H]2CC[C@H]1CC(OC(=O)c1c[nH]c3ccccc13)C2", "note": "(stereo not given in full)", "Potency": "inactive"},
      {"smiles": "C[C@H](N)CN1CCc2ccc(Br)cc21", "Potency": "inactive"},
      {"smiles": "NCCc1ccc(S(=O)(=O)F)cc1", "Potency": "inactive"},
      {"smiles": "C[N+](C)(C)CC#CCOC(=O)Nc1cccc(Cl)c1", "Potency": "inactive"},
      {"smiles": "CCCCCCC(C)(C)c1ccc([C@@H]2C[C@H](O)CC[C@H]2CCCO)c(O)c1", "Potency": "inactive"},
      {"smiles": "c1ccc2cc(CC3=NCCN3)ccc2c1", "Potency": "inactive"},
      {"smiles": "NC(=O)CI", "Potency": "inactive"}
    ]}
  ]
}
